Laboratory results taken from PubChem BioAssay AID493168 (National Center for Advancing Translational Sciences (NCATS), 2011).
Records with an inconclusive call do not appear. Calls of active or inactive are those of the source. The call rests on the fitted dose curve; in most records, active means well fitted inhibition curve with a large enough effect; inconclusive means small, poorly fitted or top-dose-only effect, or effect the other way; inactive means flat fitted curve, though single readings scatter.

The compounds below were run against Ubiquitin carboxyl-terminal hydrolase 2 (Homo sapiens) (UniProt O75604) (assay: Confirmation Assay for Inhibitors of Ubiquitin-specific Protease USP2a Using CHOP2 as the Reporter). Details: USP2 core, Ub-CHOP2 coupled reporter fluorescence; series mostly up to 38.3 µM; activity change, negative = inhibition: at the top concentration.
Sequence of Ubiquitin carboxyl-terminal hydrolase 2 (Homo sapiens) (O75604 whole entry, looked up): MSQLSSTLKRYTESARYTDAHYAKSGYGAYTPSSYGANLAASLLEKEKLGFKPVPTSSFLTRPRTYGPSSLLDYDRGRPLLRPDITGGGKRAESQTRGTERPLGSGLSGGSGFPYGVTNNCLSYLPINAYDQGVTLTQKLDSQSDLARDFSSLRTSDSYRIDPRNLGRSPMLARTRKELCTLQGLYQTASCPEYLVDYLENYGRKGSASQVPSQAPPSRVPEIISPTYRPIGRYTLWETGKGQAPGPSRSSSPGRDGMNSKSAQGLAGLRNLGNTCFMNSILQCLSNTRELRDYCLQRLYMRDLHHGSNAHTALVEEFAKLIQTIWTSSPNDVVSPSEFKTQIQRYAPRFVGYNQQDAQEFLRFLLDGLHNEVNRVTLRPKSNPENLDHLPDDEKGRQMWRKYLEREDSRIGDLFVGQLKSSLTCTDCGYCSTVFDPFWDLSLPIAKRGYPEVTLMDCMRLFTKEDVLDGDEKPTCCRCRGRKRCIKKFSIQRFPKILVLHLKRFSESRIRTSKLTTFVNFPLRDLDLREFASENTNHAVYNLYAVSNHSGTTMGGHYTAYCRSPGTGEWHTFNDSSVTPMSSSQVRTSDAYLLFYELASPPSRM
In short: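 USP2 core (10 nM final) was preincubated with compound for 30 min at RT in Tris-HCl pH 8.0, CaCl2, beta-mercaptoethanol, CHAPS. Ub-CHOP2 and reporter substrate (25 nM final each) were added, and fluorescence (Ex 485/Em 531 nm) was read after 60 min.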
Further: nearly all actives have a fitted effect of over 55% in size.
Potency means the concentration at half of the fitted maximal effect.
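Wherever activity change, negative = inhibition is given: plate controls were DMSO wells for no effect and full inhibition by NEM control for full effect.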

Activity change, negative = inhibition, inactive:
O=C1NC(=Nc2ccc3ccccc3c2)S/C1=C/c1ccco1 -20.7%, COCc1cc(C)nc(SCC[N+](C)(C)CC(=O)Nc2cccc(C(F)(F)F)c2)c1C#N -13.5%, CCC(CO)Oc1cc(NCc2cccc(C)c2)c2ncn(C(C)C)c2c1 (centres undefined) 6.16%, CC(C)n1nc(C(=O)Nc2ccccc2N2CCOCC2)c2ccccc2c1=O 0.877%, COc1ccc(OC)c(NC(=O)CSc2nc(O)cc(=O)n2CC(C)C)c1 1.08%, CN(C)S(=O)(=O)c1ccc(C(=O)NCCN=C2NS(=O)(=O)c3ccccc32)cc1 0.266%, CCOC(=O)N1CCN(C(=O)CN(c2ccc(C)c(C)c2)S(=O)(=O)c2ccccc2)CC1 -1.56%, COc1ccc(S(=O)(=O)N2CCCC2C(=O)NCc2cccs2)cc1 (centres undefined) 2.04%, O=C(O)CC1(CC(=O)Nc2ccc3ccccc3c2)CCCCC1 4.41%, Cc1ccc(S(=O)(=O)Nc2ccc(N3CCOCC3)cc2)cc1 -0.804%, Cc1ccc(S(=O)(=O)Cc2ccc(C(=O)N3CCN(c4ccccn4)CC3)o2)cc1 -2.6%, CC(C)(C)c1cc(Br)ccc1OCC(=O)Nc1ncn[nH]1 1.94%, COC(=O)c1ccc(CSc2ncnc3ccccc23)o1 1.14%, COC(=O)CC1Oc2ccc(C)cc2NC1=O (centres undefined) 5.71%, O=C(CSc1nc2ccccc2[nH]1)Nc1ccc2c(c1)OCCO2 -2.85%, CCOc1ccc(NC(=O)CSc2nnc(Cn3c(=O)sc4ccccc43)n2C)cc1 -0.518%, C=CCn1c(O)c(C(CC)=NCCN2CCOCC2)c(=O)[nH]c1=O 5.16%, CN(C)c1ccc(/C=C(/NC(=O)c2ccccc2)C(=O)N/N=C/c2ccc([N+](=O)[O-])c(O)c2)cc1 -15.8%, Cc1ccc(C)n1-c1cc(S(=O)(=O)N2CCOCC2)ccc1N1CCCC1 -0.614%, COc1ccccc1-n1c(SCC(=O)Nc2ccc(C)cc2)nc(O)cc1=O -5.29%, Cn1nc(CC(=O)NCc2ccc(F)cc2)c2ccccc2c1=O 4.3%, FC(F)(F)C1=Nc2cccc3cccc(c23)N1 -3.63%, NC(=O)CC(NC(=O)Cc1ccc(Br)cc1)c1ccc(N2CCC(Cc3ccccc3)CC2)c([N+](=O)[O-])c1 (centres undefined) -0.26%, COc1ccc(NC(=O)CSc2nc3sc(C)cc3c(=O)n2C)c(OC)c1 -4.17%, CCN(CC)S(=O)(=O)c1ccc(Cl)c(NC(=O)COC(=O)c2c(C)noc2C)c1 9.62%, O=C(CSc1ccc2nnc(-c3cccc(F)c3)n2n1)N1CCCc2ccccc21 -0.849%, CC(=O)C1=C(O)C(=O)N(c2nnn(C)n2)C1c1cccs1 (centres undefined) -0.108%, COc1ccc(O)c(-c2cc(-c3ccc(F)cc3)n[nH]2)c1 -4.2%, COc1ccc(-c2nnn(CC(=O)N3CCOCC3)n2)cc1 5.99%, CCCOc1ccc(/C=C2\SC(=S)N(CC3CCCO3)C2=O)cc1 (centres undefined) -1.61%, CCN(C[C@H]1N[C@@](CC)(C(=O)OC)[C@H]2C(=O)N(Cc3ccccc3)C(=O)[C@@H]12)C(=O)Nc1ccc(C)cc1 0.513%, Cn1cccc1CC(=O)N/N=C/C=C/c1ccco1 -10.7%, CCCOc1ccc(-c2nc(C#N)c(N3CCN(CC)CC3)o2)cc1 2.02%, CCOc1ccc2[nH]c(=O)c(CN(Cc3cccs3)Cc3nnnn3C(C)(C)CC)cc2c1 -1.09%, CC1Cc2ccccc2N1C(=O)Cn1c(=O)oc2cc(S(=O)(=O)NC3CCCC3)ccc21 (centres undefined) 1.18%, Cc1ccc(/C(N)=N/OC(=O)Oc2ccccc2)cc1 -1.51%

Potency, active:
O=C(COC(=O)c1c2c(nc3ccccc13)/C(=C/c1ccco1)CC2)NC1CCCC1 14.7 µM, O=C(N/N=C/c1ccc(F)cc1)c1cc(-c2ccco2)nc2ccccc12 18.5 µM, O=C(Nc1ccncc1)c1ccc(S(=O)(=O)Nc2ccccc2)cc1 14.7 µM
